The whole screen tested about 330,000 compounds, of which about 1,400 (0.42%) were called active. Many of the other results were omitted from the sample, so actives are more common in it than they were. Unmarked numbers belong to inactive results.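 Rule for the calls: active = at least 40% inhibition at 20 µM here, with at most 30% in a related deaminase screen; inactive = the rest.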

The target in this assay is DNA dC->dU-editing enzyme APOBEC-3A (Homo sapiens) (UniProt P31941). Kind of assay: APOBEC3A ssDNA deaminase inhibitors, primary screen, selectivity assay for APOBEC3G inhibitor project, biochemical, FAM/TAMRA oligo cleavage fluorescence (AID 493011).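 Note: plate controls were A3A with DMSO for no effect and wells lacking A3A enzyme for full effect.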 The note with it: recombinant A3A, FAM/TAMRA ssDNA deamination fluorescence; at 20 µM; stronger effect = higher value.
Sequence of DNA dC->dU-editing enzyme APOBEC-3A (Homo sapiens) (P31941 whole entry, looked up): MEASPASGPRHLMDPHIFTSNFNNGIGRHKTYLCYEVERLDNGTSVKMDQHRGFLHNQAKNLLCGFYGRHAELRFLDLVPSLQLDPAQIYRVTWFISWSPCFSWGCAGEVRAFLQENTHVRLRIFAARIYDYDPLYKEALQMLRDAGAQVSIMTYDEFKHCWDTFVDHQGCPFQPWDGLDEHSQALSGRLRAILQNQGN
By inhibition is commonly meant the relative decrease from the control value, in per cent. As for `CCN(CC)CCOC(=O)c1cc2cc(COC)ccc2o1`, the inhibition was 75.9% (active).

Regarding `CC(=C1C(=O)c2ccccc2C1=O)N1CCN(CCN=Cc2c(O)n(C)c(=O)n(C)c2=O)CC1`, the inhibition was 1.68%.

In the case of `CC(=NC1CCN(Cc2ccccc2)CC1)c1c(O)n(C)c(=O)n(C)c1=O`, the inhibition is 1.55%.

On to `CC[N+]1(C)CCCC(OC(=O)C(O)(c2ccccc2)c2ccccc2)C1` (stereo not given), for which the inhibition is -0.37%.

Turning to `COc1cc(OC)cc(C2(C#N)CCN(C)CC2)c1`, the inhibition was 3.94%.

With `CN(C)c1nc(N(C)C)nc(N(C#N)CCCl)n1`, the inhibition was -2.95%.

With `O=C(c1cc(S(=O)(=O)N2CCOCC2)ccc1F)N1CCC2(CC1)OCCO2`, the inhibition was 4.32%.

On to `COC(=O)C1=C(c2cccc(OCc3ccccc3)c2)C[C@@H]2CC[C@H]1N2C(=O)NNCc1ccccc1`, for which the inhibition was -3.97%.

As to `O=C(O)CCn1cc(C=C2C(=O)NC(=S)NC2=O)c(-c2cccc(Br)c2)n1`, the inhibition is 40.8% (active).

As to `CNC(=O)O/N=C(\N)Cc1csc2ccccc12`, the inhibition is 1.51%.

These data come from PubChem BioAssay AID493011 (Sanford-Burnham Center for Chemical Genomics, 2011).
